Molecular target: MST4
Assay: pooled miR-30 sensor sort-seq; sequence = guide strand
Details: shRNA
Further: reference of the scale not given here.

Question: How did the sensor-assay potency score (higher = more potent) turn out when TTATCATAGACAAACAACTCAG was run?
Answer: -0.749

Question: Which sensor-assay potency score (higher = more potent) does the source give for TATTTTGTTACATATGAGCTGT here?
Answer: -0.0518

Question: Which sensor-assay potency score (higher = more potent) does the source give for TAGTTTAATAGCTTCTTCCAAA here?
Answer: -1.19

Question: Which sensor-assay potency score (higher = more potent) does the source give for TTCAACATTACCAAACACCTAT here?
Answer: -0.0444

Question: TTGCTTTAAATTTCTAACCATG was tested. Which sensor-assay potency score (higher = more potent) did it give?
Answer: -1.11

Question: TTTGTGAACAGTTCTTCTGGAT was tested. Which sensor-assay potency score (higher = more potent) did it give?
Answer: 0.425

Question: Which sensor-assay potency score (higher = more potent) does the source give for TTTAATAGCAACGACTTGCTGG here?
Answer: 0.885

Question: TATCATAGACAAACAACTCAGG was tested. Which sensor-assay potency score (higher = more potent) did it give?
Answer: -0.251

Question: TATAGGACAATTTATTACCATG was tested. Which sensor-assay potency score (higher = more potent) did it give?
Answer: -1.23

Question: How did the sensor-assay potency score (higher = more potent) turn out when TAAACTGTAATTGTGTTTCAGT was run?
Answer: 0.0353

Question: Which sensor-assay potency score (higher = more potent) does the source give for TAAAATTGCCTCTTCTACCTAA here?
Answer: 0.733

Question: TAATATTTGACAATTACTCAGA was tested. Which sensor-assay potency score (higher = more potent) did it give?
Answer: -0.142

Molecular target: MTDH
Assay: as above
Details: shRNA

Question: TTCTAATTCTTCTGTGTCCTGT was tested. Which sensor-assay potency score (higher = more potent) did it give?
Answer: 0.277

Question: TAGTTGAATCCAATGAACCAGA was tested. Which sensor-assay potency score (higher = more potent) did it give?
Answer: -0.602

Question: Which sensor-assay potency score (higher = more potent) does the source give for TTCTTCTGTTCCTCGCTCCGGA here?
Answer: -0.0167

Question: How did the sensor-assay potency score (higher = more potent) turn out when TTAGAAGTGAAGCTCTTTCTTC was run?
Answer: -0.219

Question: How did the sensor-assay potency score (higher = more potent) turn out when TAAATTAAGATCGTTCTTGTTC was run?
Answer: 0.14

Source: the OligoGym collection
